The list is not random: actives were taken first. Their share in the collection is about 7.8%.
Lassa entry inh: inhibitors of Lassa virus binding or cell entry; Lassa virus pseudotype entry inhibition, cell reporter; Potency, µM (highest dose often 37.9 µM), for the others: top-dose activity change, negative = inhibition, most hits filed as inhibitors; 300,000 tested, 1.2% active; calls by dose curve; tested in HEK293 cells; further: potency means the concentration at half of the fitted maximal effect; nearly all actives have a fitted effect of over 50% in size
Vaccinia Venus: vaccinia inhibition (Venus reporter); 330,000 tested, 0.46% active; Vaccinia virus Venus reporter expression, fluorescence; AID 720580; Potency, µM (doses to about 36.5 µM), without a hit: at the top dose activity change, negative = inhibition, most hits filed as inhibitors; calls by dose curve; tested in A549 cells; further: potency means the concentration at half of the fitted maximal effect; nearly all actives have a fitted effect of over 30% in size
Vaccinia mCherry: inhibitors of vaccinia virus infection (mCherry reporter signal); Vaccinia virus mCherry reporter infection, fluorescence; Potency, µM (highest dose often 36.5 µM), for inactives: top-dose activity change, negative = inhibition, usual class: inhibitors; 310,000 tested, 0.63% active; AID 720579; calls by dose curve; tested in A549 cells; further: potency means the concentration at half of the fitted maximal effect; nearly all actives have a fitted effect of over 35% in size
HCMV antiviral: blocks human cytomegalovirus replication | HFF cells, HCMV-luciferase reporter, 72 h; active compounds read low | activity change, negative = inhibition, % at 57.5 µM | 410,000 tested, 4.5% active | AID 1259415; in the data active means activity change below about -60%; inconclusive means no clear call, values can overlap the other calls; inactive means above about -39%
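Compounds were evaluated in HFFs infected with an HCMV luciferase reporter virus (MOI 1 PFU/cell). Luciferase in lysates collected 72 h post infection served as the replication measure.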
HCV inhibitor: blocks hepatitis C virus; Huh7.5.1 HCVcc-Cre infection, luciferase reporter, 44 h; Potency, µM (doses to about 41.8 µM), for the others: at the top dose activity change, negative = inhibition, usual class: inhibitors; 340,000 tested, 3.4% active; AID 651820; active means well fitted inhibition curve with a large enough effect; inconclusive means small, poorly fitted or top-dose-only effect, or another doubt; inactive means no such curve, though single readings can be large or run the other way; further: potency means the concentration at half of the fitted maximal effect
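Cells seeded at 1,000/well and cultured 4 h, then compounds added followed by HCVcc-Cre virus (~0.5 moi). After 44 h further culture, luciferase substrate was added, plates held 15 min at room temperature, and luminescence read for 15 sec.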
Marburg entry inh: blocks Marburg virus binding to or entry into cells; 300,000 tested, 1.8% active; Potency, µM (top dose mostly 37.8 µM), for inactives: at the top dose activity change, negative = inhibition, actives largely listed as inhibitors; Marburg virus pseudotyped entry inhibition, cell reporter; AID 540276; calls by dose curve; tested in HEK293 cells; further: potency means the concentration at half of the fitted maximal effect
The depositor's hits bear a star; i = inactive; ? = inconclusive; nt = no result given; [ ] = remark or other dose. On the % scale 0 is the no-effect control and ±100 the full control effect.

SMILES	Lassa entry inh	Vaccinia Venus	Vaccinia mCherry	HCMV antiviral	HCV inhibitor	Marburg entry inh
CCc1nn(C(C)C(=O)NC2CCCCCC2)c(=O)c2cc3occc3n12 (stereo not given)	18%[46.1 µM]	1%	-5%	?	10µM*	21%[46.1 µM]
CCOc1ccc(C(=O)Nc2nc(-c3ccc(Br)cc3)ns2)cc1	27%[46.1 µM]	-13%	-10%	-8	nt	-17%[46.1 µM]
Cn1c(=O)c2c(nc(NCc3ccco3)n2C/C=C/c2ccccc2)n(C)c1=O	10µM*	?	nt	-96*	2.5µM*	13µM*
CC(C)C(NC(=O)C(C(C)C)N(C)C)C(=O)N(C)C(C(=O)N1CCCC1C(=O)N1CCCC1C(=O)NCc1ccccc1)C(C)C (stereo not given)	?	?	?	-86*	31%	?
Cc1ccc(Cl)cc1-n1ncc2c(Nc3cccc(C)c3C)ncnc21	?	-20%	-15%	-23	nt	nt
CCN(CC)c1ccc(/C=N/NC(=O)c2ccc3nc[nH]c3c2)c(O)c1	?	?	11µM*	nt	5µM*	?
O=C(CBr)N1CCc2ccccc2C(c2ccccc2)C1 (stereo not given)	6%	4%[7.34 µM]	i[7.34 µM]	19	13%	18%[46.1 µM]
CCN(C(=O)/C=C/c1ccc2c(c1)OCO2)c1ccccc1	0%	-21%	i	-71*	-6%	23%
O=c1c2ccccc2n(Cc2cccc(Cl)c2)c(=O)n1CCc1ccccc1	20%[46.1 µM]	11%	14%	18	nt	18%[46.1 µM]
O=C(O)c1ccc(Cl)c(N2C(=O)Nc3ccccc3N2O)c1	nt	-6%	-2%	-61*	-5%	nt
Cc1ccccc1N1C(=O)C2C3C=CC(CC3)C2C1=O (stereo not given)	0%	-16%	-16%	-11	24%	-4%
OC(CNc1ccccc1)COc1ccc(OCC(O)CNc2ccccc2)cc1 (stereo not given)	?	11µM*	nt	?	?	11µM*
CC(NC(=O)CCCCCNC(=O)N1CCn2c1nc1ccccc12)c1ccccc1 (stereo not given)	nt	nt	nt	-73*	14%	nt
COC(=O)N1[C@H]2CC[C@@]3(C)CC(=O)C[C@]1(C)C3c1ccccc12	nt	nt	nt	nt	nt	-10%[14.2 µM]
COc1ccc(OCc2cc(C(=O)N(C)C(C)c3ccon3)no2)c(Cl)c1 (stereo not given)	3%	-19%	-3%	-93*	-14%	-7%
O=Cc1c[nH]c2ccc(NC(=O)OCc3ccccc3)cc12	?	0%	-26%	-27	-2%	13µM*
COc1ccc(-c2cnnn2-c2ccc(NC(=O)c3ccc(S(=O)(=O)N4CCCCC4)cc3)cc2)cc1	7.1µM*	-13%	i	-29	-3%	-5%
CCOc1cc(-c2nccc3cc(OC)c(OC)cc23)cc(OCC)c1OCC	?	-12%	-14%	-27	?	13µM*
COc1ccc2c(c1)[C@@]1(OCCC=C[C@@H]1C)C(=O)N2Cc1ccc(F)cc1	?	nt	nt	nt	nt	28%[14.2 µM]
CCOC(=O)c1ccc(NC(=O)CN(Cc2ccc(C)cc2)S(=O)(=O)c2ccc(C)cc2)cc1	?	-13%	-10%	4	nt	nt
Cc1cccc2sc(NC(=O)c3ccc(Cl)s3)nc12	nt	-6%	i	90	10µM*	nt
CCC(=O)Nc1cc(C(C)(C)C)ccc1C(C)=O	3%	-6%	-14%	-10	10µM*	-18%
CN(C)c1ccc(CNc2nc3cc(-c4ccc(F)cc4)sc3c(=O)n2C)cc1	nt	-22%	-1%	-86*	nt	nt
COc1cccc(-c2cc(C(=O)NCc3ccco3)no2)c1	?	nt	nt	71	-21%	-17%
COc1cccc(N2CCN(c3ncnc4c3cnn4-c3ccc(C)cc3C)CC2)c1	nt	?	14µM*	-97*	3.5µM*	-4%
SMILES	Lassa entry inh	Vaccinia Venus	Vaccinia mCherry	HCMV antiviral	HCV inhibitor	Marburg entry inh
S=c1[nH]nc(COc2ccccc2)n1/N=C/c1cccnc1	?	-2%	-9%	-24	22%	-7%
Cc1nn(-c2ccccc2)c(C)c1/C=N/NC(=O)c1cc(-c2ccccc2)n[nH]1	?	-26%	-10%	-95*	?	?
CCOc1ccc(-c2cc(C(=O)N/N=C(\C)c3cccnc3)c3ccccc3n2)c(OCC)c1	?	5%	-3%	-36	?	4µM*
COc1ccccc1OCC(=O)Nc1ccc(S(=O)(=O)N2CCCCCC2)cc1	8%	1%	i	81	1.6µM*	?
c1ccc(CN2CCC(Nc3nc(-c4cccnc4)nc4ccccc34)CC2)cc1	?	13µM*	?	-63*	?	10µM*
O=C(O)c1ccc(N/N=C/c2ccc(C(F)(F)F)cc2)cc1	1.3µM*	-13%	-9%	-31	31%	1.6µM*
COC(=O)Cc1c(CSc2ccccc2)oc2ccc(O)c(CN(C)C)c12	-23%[46.1 µM]	-17%	-19%	?	?	0%[46.1 µM]
CCOc1c(OC(C)=O)ccc(/C=C/c2ccc3cccc(OC(C)=O)c3n2)c1[N+](=O)[O-]	?	nt	nt	26	8.9µM*	10%
COc1ccc(C(=O)NN/C=C/C(=O)c2ccc(Br)cc2)cc1	nt	-16%	-6%	49	nt	nt
O=C(NC1(C(F)(F)F)Oc2ccc(Cl)cc2O1)N1CCC2(CC1)OCCO2 (stereo not given)	-25%	-21%	?	-6	?	?
O=C1C2C3C=CC(CC3)C2C(=O)N1c1ccccc1F (stereo not given)	-4%[46.1 µM]	-5%	?	-63*	-4%	2%[46.1 µM]
O=[N+]([O-])c1cnn(-c2nc(-c3ccco3)cc(C(F)(F)F)n2)c1	?	1%	-10%	-97*	-24%	-2%
COc1ccc(NC(=O)C2CC2)cc1S(=O)(=O)N1CCOCC1	nt	nt	nt	0	-1%	nt
Cc1cc(C(=O)OCC(=O)Nc2nc(-c3ccccc3)cs2)c(C)o1	?	?	nt	-101*	?	-3%
COc1ccc(-c2noc(-c3ccccc3Cl)n2)cc1OC	-27%	-1%	-4%	61	10µM*	13%
Cc1ccccc1NC(=O)c1ccc(F)c(S(=O)(=O)N2CCN(c3ccccn3)CC2)c1	?	nt	nt	?	?	-6%
CC(C)c1cnc2c(c1SCC(=O)NCc1ccccc1Cl)c(=O)n(C)c(=O)n2C	-16%[46.1 µM]	-14%	-14%	-19	nt	nt
Cc1csc2nc(COc3ccc(NC(=O)c4ccccc4F)cc3)cc(=O)n12	4%[46.1 µM]	-20%	i	-15	nt	-1%[46.1 µM]
CCCCNc1c(-c2ccc(OC)c(SC3CCCCC3)c2)nc2cc(C)ccn12	nt	?	-49%	-19	4µM*	nt
